# From PubChem BioAssay (Tox21)
# Records with an inconclusive call do not appear. Entries that show only a call come without a potency. Active and inactive are the calls of the source. The call rests on the fitted dose curve; in most records, active means well fitted cell-killing curve with a large enough effect in the repeat runs; inconclusive means weak or mixed curves, or effect the other way; inactive means flat fitted curve, though single readings scatter.
# Assay: cAMP Responsive Elements (CRE) small molecule agonists, cell-based qHTS assay: qHTS cell viability counter screen (AID 2060914); further: nearly all actives have a fitted effect of over 50% in size
# Method in brief: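 Luminescence read-out (CellTiter-Glo, 30 min RT) of ATP-based viability in CRE-bla HEK 293T cells, run in the same wells as the β-lactamase reporter assay after 3 h compound treatment at 37 °C.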
# Potency means the concentration at half of the fitted maximal effect.
row,Structure (SMILES),Potency
1,CCCNCC(O)COc1ccccc1C(=O)CCc1ccccc1 (configuration not stated),inactive
2,CCN(C)C(=O)Oc1cccc([C@H](C)N(C)C)c1,inactive
3,CC(C)CCCCCCc1ccc(OCCOCCO)cc1,inactive
4,Cc1ccc(-n2nc(C(C)(C)C)cc2NC(=O)Nc2ccc(OCCN3CCOCC3)c3ccccc23)cc1,inactive
5,O=C(O)c1cccc(-c2noc(-c3ccccc3F)n2)c1,21.1 µM (active)
6,CC(C)OCC1CO1 (configuration not stated),inactive
7,COc1ccc(-n2nc(CCC(=O)N(C)O)cc2-c2ccc(Cl)cc2)cc1,inactive
8,CC(=O)c1cc2ccccc2s1,inactive
9,CCCCCCOC(=O)CCCCCCCC(=O)OCCCCCC,inactive
10,CCOC(=O)CN,inactive
11,C=C[C@](C)(O)CC[C@@H]1[C@@]2(C)CCCC(C)(C)[C@@H]2CC[C@@]1(C)O,inactive
12,O=C1CCCCC1,inactive
13,CO[Si](CCCOCC1CO1)(OC)OC (configuration not stated),inactive
14,Fc1ccccc1[C@@H](F)COC1CCC(Nc2ncnc3[nH]ncc23)CC1 (some centres not stated),inactive
15,O=C(CCBr)N1CCN(C(=O)CCBr)CC1,inactive
16,CC(C)CCCCCCCCCCCCCCC(=O)O,inactive
17,OC1OC[C@@H](O)[C@H](O)[C@H]1O (some centres not stated),inactive
18,COC(c1ccccc1)(c1ccccc1)[C@H](Oc1nc(C)cc(C)n1)C(=O)O,inactive
19,CC1(C)CCC[C@]2(C)[C@H]3CC(=O)O[C@]3(C)CC[C@@H]12,inactive

row,Structure (SMILES),Potency
1,Cc1cccc2n[nH]nc12,inactive
2,O=C(/C=C/c1ccccc1)OCCc1ccccc1,inactive
3,CC1CCCC(=O)C1=O (configuration not stated),inactive
4,C#CC(O)C(CC)CCCC (configuration not stated),inactive
5,Cc1ccccc1N=O,inactive
6,CCCCC(CC)COC(=O)c1ccc(O)cc1 (configuration not stated),inactive
7,C[C@]12CC[C@H]3C(=CCc4cc(O)ccc43)[C@@H]1CCC2=O,inactive
8,CCCCOC(=O)[C@H](C)O,inactive
9,COc1ccccc1NC(=O)c1cc2ccccc2cc1O,30.6 µM (active)
10,C=CC(=O)OCCCCCCCCCC,inactive
11,CC/C(C)=N\O[Si](C)(O/N=C(\C)CC)O/N=C(\C)CC,inactive
12,OCCN1CCNCC1,inactive
13,O=C(c1ccc(O)cc1)c1ccc(O)cc1,inactive
14,NC(=O)/N=N/C(N)=O,inactive
15,CCC(C)C=O (configuration not stated),inactive
16,OCc1ccc(Cl)cc1Cl,inactive
17,Cc1ccccc1Cl,inactive
18,CCC(C)n1ncn(-c2ccc(N3CCN(c4ccc(OC[C@H]5CO[C@](Cn6cncn6)(c6ccc(Cl)cc6Cl)O5)cc4)CC3)cc2)c1=O (some centres not stated),inactive
